Active and inactive are the calls of the source.
Legend:
Albumin (Bos taurus) = Albumin (Bos taurus) (UniProt P02769); experiment: bovine serum albumin binders on microarray, profiling panel, artefact control for SMM control protein annotation, biochemical, small-molecule microarray, Alexa647 label, 635/667 nm fluorescence (AID 1118); settings: BSA-A647 binding, fluorescence 635 nm, higher = more signal;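 also: score merges 667 nm emission intensity and signal-to-noise per printed compound spot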
[1] = small-molecule microarray binders of probe aXIP, primary screen, biochemical, NeuroSMM set, 635/667 nm fluorescence (AID 1119); settings: higher = more signal, called active from +8 up or from −8 down;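 also: probe is the protein aXip251-270 applied at 1 µg/mL to compound-printed slides; binding of probe to printed compounds measured as 667 nm fluorescence plus signal to noise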
[2] = small-molecule binders of probe aNOTCH3, primary screen, biochemical, small-molecule microarray, 635/667 nm fluorescence (AID 1120); settings: higher = more signal;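 also: probe is a biotin-tagged antibody raised against NOTCH3 rather than NOTCH3 protein; score merges spot fluorescence near 667 nm with spot signal to noise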
[3] = small-molecule binders of probe aNOTCH2, primary screen, biochemical, small-molecule microarray, 635/667 nm fluorescence (AID 1121); settings: higher = more signal;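 also: score merges feature fluorescence read at 667 nm with its signal to noise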
[4] = target: Carbonic anhydrase 2 (Homo sapiens) (UniProt P00918); experiment: CAII small-molecule binders, profiling panel, biochemical, small-molecule microarray, Alexa647-labelled CAII (AID 1122); settings: CAII-A647 binding fluorescence, higher = more signal
[5] = COS7 lysate on small-molecule microarray, probe aHis, 635 nm (AID 1123); settings: COS7 cell lysate, fluorescence, higher = more signal;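 also: z-score combines 667nm fluorescence intensity with signal-to-noise per printed compound spot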
[6] = compound binding in COS7 lysate, probe aLAP1, primary screen, cell lysate, small-molecule microarray (AID 1124); settings: probe aLAP1, fluorescence, higher = more signal;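 also: lysate comes from COS7 cells expressing LAP1 and is applied at 0.3 µg/mL; score merges spot fluorescence near 667 nm with signal-to-noise over triplicate slides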
Sam68 (KHDRBS1) = experiment: Sam68 small-molecule binders, primary screen, biochemical, small-molecule microarray, 635 nm fluorescence (AID 1125); settings: small-molecule microarray binding, higher = more signal;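 also: score merges 667 nm channel intensity with signal to noise over triplicate slides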
[7] = tested on: Chordin-like protein 2 (CHRDL2); experiment: CHRDL2 small-molecule binders, primary screen, biochemical, small-molecule microarray, 635 nm fluorescence (AID 1126); settings: small-molecule microarray binding, fluorescence 635 nm; higher = more signal;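 also: printed compound slides probed with Chrdl2 protein at 4 µg/mL for 1 h at 4 C; score merges 667 nm emission intensity with signal to noise over three replicate slides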
[8] = target: Concanavalin-A (Canavalia ensiformis) (UniProt P02866); experiment: ConA small-molecule binders, primary screen, artefact control for SMM control protein annotation, biochemical, small-molecule microarray, Alexa647 label, 635 nm (AID 1127); settings: ConA-A647 binding fluorescence, higher = more signal;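 also: z combines 667 nm emission intensity with signal-to-noise across three replicate slides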
Chain of Concanavalin-A (Canavalia ensiformis) (P02866 whole entry, looked up): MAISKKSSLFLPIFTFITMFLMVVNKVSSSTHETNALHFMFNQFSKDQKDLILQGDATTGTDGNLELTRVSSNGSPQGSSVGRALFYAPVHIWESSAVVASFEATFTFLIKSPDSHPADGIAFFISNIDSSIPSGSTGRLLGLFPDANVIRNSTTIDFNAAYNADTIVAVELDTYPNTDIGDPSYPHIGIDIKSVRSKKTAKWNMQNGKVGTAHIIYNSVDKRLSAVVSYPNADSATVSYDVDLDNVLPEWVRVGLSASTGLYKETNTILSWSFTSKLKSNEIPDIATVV

Chain of Albumin (Bos taurus) (P02769 whole entry, looked up): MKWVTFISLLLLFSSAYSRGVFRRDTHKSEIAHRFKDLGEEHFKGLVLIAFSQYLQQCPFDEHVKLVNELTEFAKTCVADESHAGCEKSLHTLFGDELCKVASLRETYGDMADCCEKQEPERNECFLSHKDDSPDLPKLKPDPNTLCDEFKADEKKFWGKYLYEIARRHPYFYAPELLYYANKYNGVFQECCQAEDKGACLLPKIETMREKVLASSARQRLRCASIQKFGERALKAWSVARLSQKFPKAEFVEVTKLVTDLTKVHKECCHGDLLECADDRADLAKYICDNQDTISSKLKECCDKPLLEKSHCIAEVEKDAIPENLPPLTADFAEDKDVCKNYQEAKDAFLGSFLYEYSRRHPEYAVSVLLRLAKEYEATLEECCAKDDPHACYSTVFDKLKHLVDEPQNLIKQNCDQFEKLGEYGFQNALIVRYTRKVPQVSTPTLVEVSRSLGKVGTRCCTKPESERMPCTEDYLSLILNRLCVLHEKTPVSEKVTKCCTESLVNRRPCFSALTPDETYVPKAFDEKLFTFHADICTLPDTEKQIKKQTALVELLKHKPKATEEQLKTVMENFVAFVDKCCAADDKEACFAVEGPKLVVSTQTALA

SMILES	composite z-score (Albumin (Bos taurus))	composite Z-score [1]	composite z-score [2]	composite z-score [3]	composite z-score [4]	composite z-score [5]	composite z-score [6]	composite z-score (Sam68 (KHDRBS1))	composite z-score [7]	composite z-score [8]
C=C(/C(=C/C[C@@H](OC(C)=O)c1ccc(CO)o1)c1cc(C(=O)OC)ccc1OC)C(C)C	0.461	-0.0662 (inactive)	0.232	-0.124	0.662	1.31	0.0806	0.561	0.0347	0.395
Nc1cc(Br)ccc1C(=O)O	0.235	2.13 (inactive)	0.0026	-0.117	0.18	-0.12	-0.0137	0.213	-0.079	0.713
COCCOC(=O)N1C(=O)[C@@]2(c3cc(C#CCNC(N)=O)ccc31)[C@H](c1ccc(OCCO)cc1)N1[C@H](c3ccccc3)[C@H](c3ccccc3)OC(=O)[C@H]1[C@@H]2C(N)=O	0.319	0.658 (inactive)	0.116	-0.01	0.264	1.13	0.439	1.13	0.457	1.08
COCCOC(=O)N1C(=O)[C@@]2(c3cc(C#CCNC(N)=O)ccc31)[C@H](c1ccc(O)cc1)N1[C@H](c3ccccc3)[C@H](c3ccccc3)OC(=O)[C@H]1[C@@H]2C(=O)N1CCN(c2ncccn2)CC1	0.678	0.529 (inactive)	0.344	-0.175	0.506	2.41	0.566	1.27	0.279	1.1
CC(C)c1ccc(NN2C(C(O)Cc3ccccc3)C=CC3C(=O)N(c4ccccc4)C(=O)C32)cc1 (stereo not given)	0.999	0.221 (inactive)	0.428	0.0383	0.751	2.65	0.0643	1.31	-0.209	1.14
COC(=O)[C@@]1(Cc2ccc(OC)cc2)[C@H]2c3cc(C(=O)N4CCCC4)n(Cc4cc(C)n(C)n4)c3C[C@H]2CN1C(=O)c1ccccc1	1.09	5.19 (inactive)	0.313	0.446	0.962	3.19	0.637	1.32	-1.19	0.485
COc1cc(NN2C(C(O)C3CCCCC3)C=CC3C(=O)N(C)C(=O)C32)cc(OC)c1OC (stereo not given)	1.04	1.37 (inactive)	0.678	0.22	0.424	2.78	0.339	1.32	-0.531	1.15
COc1cc(CO)cc(I)c1O[C@H]1C=C(C(=O)NCCO)C[C@@H](NCC2CCCCC2)[C@@H]1O	0.0439	-0.442 (inactive)	0.107	-0.104	0.681	1.14	-0.102	0.408	0.168	0.324
C=C[C@@H](C)[C@H](O)c1ccc(OCCO)cc1	0.189	0.0275 (inactive)	-0.529	-0.206	0.799	0.28	-0.343	-0.885	-0.49	-1.01
CC1(C)C(=O)C(c2ccccc2)=C2CN3C(=O)N(CCc4ccccc4)C(=O)C3(Cc3ccc(F)cc3)C=C21 (stereo not given)	0.471	0.0294 (inactive)	0.781	0.246	0.0225	1.39	0.155	0.222	-1.21	0.477
CC(C)(C)OC(=O)CC[C@]1(C(=O)N2CCCCC2)COC(c2ccc(OCCCO)cc2)=N1	0.939	1.28 (inactive)	0.286	0.0341	0.862	2.68	1.05	1.14	-0.538	1.11
COc1ccc(C(=O)Nc2cccc(CN3C(=O)[C@@]4(O[C@@H](CC(=O)N(CCO)Cc5ccccc5)[C@H]([Si](C)(C)c5ccc(OC)cc5)[C@H]4C)c4ccccc43)c2)cc1	0.441	0.799 (inactive)	-0.122	-0.0868	0.56	1.56	0.229	1.19	0.351	0.601
[N-]=[N+]=NCc1ccccc1[C@H]1OC(c2ccc(OCCCO)cc2)=N[C@@]1(CCS(=O)(=O)c1ccccc1)C(=O)NCc1ccccc1	0.852	0.421 (inactive)	0.281	0.0323	0.435	1.6	0.0714	1.24	0.187	1.13
[N-]=[N+]=Nc1ccccc1C[C@]1(C(=O)O)N=C(c2ccc(OCCCO)cc2)O[C@H]1c1ccccc1N=[N+]=[N-]	0.893	0.644 (inactive)	0.293	0.166	0.57	2.84	0.871	1.32	0.135	1.13

From PubChem BioAssay
